Experimental data published in PubChem BioAssay (NCI).
Compounds without any hit were thinned out: in the full panel of roughly 79,000, 15% have a hit. Unmarked numbers belong to inactive results. Active and inactive are the calls of the source. No stated cut-off is given here; in the data, active means growth inhibition above about 70%; inactive means the rest.

Experiments:
[1] = NCI Yeast Anticancer Drug Screen. Data for the rad50 strain (AID 155);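 further: 0% = growth of vehicle-only cultures of the same strain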; details: S. cerevisiae rad50 strain growth inhibition; at 50.0 µM; hits give high values
Outline: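 Inhibition values express reduced yeast growth in compound-treated cultures relative to vehicle-treated controls.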

[2] = NCI Yeast Anticancer Drug Screen. Data for the mec2-1 strain (AID 157); details: S. cerevisiae mec2-1 strain, at 50.0 µM, hits give high values
Outline: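 Strain: mec2-1 (DNA repair/cell cycle alteration). Compound exposure, then growth measured; inhibition expressed relative to vehicle.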

[3] = NCI Yeast Anticancer Drug Screen. Data for the sgs1 mgt1 strain (AID 161);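 further: 0% = growth of cultures given vehicle only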; details: S. cerevisiae sgs1 mgt1 strain, at 50.0 µM, hits give high values
Outline: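 Read-out: growth inhibition vs vehicle controls. Cells: mutant yeast strain deficient in DNA damage repair.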

[4] = NCI Yeast Anticancer Drug Screen. Data for the cln2 rad14 strain (AID 165);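 further: 0% = growth equal to vehicle treated cultures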; details: S. cerevisiae cln2 rad14 strain, at 50.0 µM, hits give high values
Outline: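 Compounds are applied to the cln2 rad14 yeast strain, and growth is then compared with that of vehicle-treated cultures to give inhibition.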

[5] = NCI Yeast Anticancer Drug Screen. Data for the bub3 strain (AID 167); details: S. cerevisiae bub3 mutant strain, at 50.0 µM, hits give high values
Outline: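 Steps: expose the mutant yeast strain to compound; grow alongside vehicle-treated cultures; measure growth; express inhibition against the vehicle cultures.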

[6] = NCI Yeast Anticancer Drug Screen. Data for the mlh1 rad18 strain (AID 175); details: S. cerevisiae mlh1 rad18 strain growth inhibition; at 50.0 µM; hits give high values
Outline: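 Read-out is yeast growth inhibition, calculated against vehicle-only controls. The compound was applied to a strain engineered with DNA damage repair alterations.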

| Structure (SMILES) | growth inhibition [1] | growth inhibition [2] | growth inhibition [3] | growth inhibition [4] | growth inhibition [5] | growth inhibition [6] |
| --- | --- | --- | --- | --- | --- | --- |
| COc1ccc2ccc3oc([N+](=O)[O-])cc3c2c1 | 14.8% | 25.7% | -23.9% | -14% | -36% | -36% |
| [O-][n+]1c2ccccc2nn1-c1ccc(N(CCCl)CCCl)cc1 | 7.2% | 0.35% | -2.05% | -6.95% | -16.9% | -22.1% |
| S=c1[nH]c2ccccc2[nH]1.[Zn+2] | 13.2% | 10.3% | 18.2% | 10.2% | -21.4% | -5.35% |
| CC(C)=CCN1CCC2(C)c3cc(O)ccc3CCC2C1 (stereo not given) | -9.9% | -8.8% | -0.8% | -31.2% | -6.5% | -2.1% |
| COc1ccc2c(c1O)C13CCN(C)C(C2)C1CCC(O)C3 (stereo not given) | -16.4% | 2.95% | -11.8% | -11.8% | -1.7% | -20% |
| [C-]#[N+]C1CCCCC1.[C-]#[N+]C1CCCCC1.[Ni].[S-]c1ccccc1.[S-]c1ccccc1 | 37.5% | 16% | 40.4% | 20.1% | 3.5% | 36.6% |
| CCC1(c2ccccc2)C(=O)N(C)C(=O)N(CCCl)C1=O (stereo not given) | 12.5% | 8.15% | -0.8% | -34.5% | 22.3% | 3.85% |
| CN1C[C@H]2[C@@H](C1=O)[C@H](c1ccccc1)ON2C | -16.4% | -55.2% | -34% | 13.6% | 5.85% | -1.85% |
| COC1=CCC2=C(CC[C@H]3[C@H]2CCP3C)C1 (stereo not given in full) | 8.65% | -10.8% | -7.85% | -17.9% | 0.9% | 5.25% |
| C=CCc1c[nH]c(=S)[nH]c1=O.[Hg] | 99.1% (active) | 98.8% (active) | 98.8% (active) | 98.8% (active) | 99% (active) | 98.8% (active) |
| c1cc[n+]2c3c(sc2c1)CCC3 | 9.75% | -8.2% | -5.25% | -4.15% | -6.7% | -26.8% |
| CC1(C)C2CC[C@@]1(C)C(=O)C2Br (stereo not given in full) | 24.9% | 25.6% | -1.6% | 7.55% | 23.9% | -8.7% |
| S=C(SSC(=S)N(Cc1ccccc1)Cc1ccccc1)N(Cc1ccccc1)Cc1ccccc1 | -1.7% | 11.6% | 2.95% | -14.3% | -20.6% | 12% |
| O=c1cc(O)c2ccccc2o1 | 26.1% | -1.55% | -4.1% | 15.6% | -10.2% | 14.3% |
| NC(=O)C(CBr)NCc1ccccc1 (stereo not given) | -0.1% | -13.6% | -6.15% | -27.8% | 6.7% | -10.6% |
| CCCCCCCCCCCC[C@@H](O)[C@H]1CC[C@H]([C@H](O)CCCC[C@H](O)CCCCC[C@@H](O)CC2=C[C@H](C)OC2=O)O1 | 10% | -7.05% | -20.8% | -7.5% | -1.65% | -41.2% |
| Clc1cc[c]([Sn]([Cl])([c]2ccc(Cl)cc2)[c]2ccc(Cl)cc2)cc1 | 98.5% (active) | 98.5% (active) | 98.8% (active) | 97.7% (active) | 97.5% (active) | 98.3% (active) |
| C/C=C1/C[N+]2([O-])CC[C@@]34c5ccc(OC)cc5N(C)[C@H]3C2CC1C4C(=O)OC (stereo not given in full) | 7.65% | -8.05% | -3.1% | -6% | -10.8% | 2.25% |
| ClC1CC2OC(Cl)CC2O1 (stereo not given) | 5.2% | 1.05% | -19.1% | -20.9% | 0.4% | 1.15% |
| C/C=N/Nc1ccc([N+](=O)[O-])cc1[N+](=O)[O-] | 10.5% | -6.35% | -11.8% | -14.9% | 3.3% | 16.8% |

| Structure (SMILES) | growth inhibition [1] | growth inhibition [2] | growth inhibition [3] | growth inhibition [4] | growth inhibition [5] | growth inhibition [6] |
| --- | --- | --- | --- | --- | --- | --- |
| CC(=O)[O-].[Ni].c1ccc(/C(=N\Nc2ccccn2)c2ccccn2)cc1 | 19.8% | 3.15% | 4.25% | -3.7% | -4.6% | 18.6% |
| CCN1CN(c2ccccc2)C2(CCN(CC(CC3OCCO3)c3ccc(F)cc3)CC2)C1=O (stereo not given) | 28.5% | 32.2% | 51.9% | 13.6% | 47% | 44.6% |
| CSP(=S)(SC(C)C)SC(C)C | 13.7% | 5.75% | 13.2% | 3.8% | 0.5% | 29.3% |
| O=C(O)c1ccc([As](=O)(O)O)cc1[N+](=O)[O-] | -3.85% | -23.1% | -0.65% | 1.7% | -3.6% | 7.4% |
| [Be]=[Se] | -21.1% | -0.4% | -2.9% | 2.1% | -11.4% | 29.7% |
| CCOP(=O)(Oc1ccc([N+](=O)[O-])cc1)c1cccc(Br)c1 (stereo not given) | 41.5% | 19.5% | 54% | 41.3% | 38.5% | 25% |
| O=C(CC(=O)C(F)(F)C(F)(F)C(F)(F)F)c1ccco1.[Fe] | 25.3% | 24.7% | 23.6% | 13.6% | 15.7% | 17.9% |
| Cc1cc(N(C)CCCl)ccc1N=Nc1ccccc1C(=O)O | 36.5% | 10.8% | 36.8% | 6% | 23.4% | 18.8% |
| CCC1(CC)C(=O)N(C)P(=O)(Oc2ccccc2)N(C)C1=O | 5.7% | 15.4% | 9.3% | 1.6% | 7.1% | 4.6% |
| O.O.O=Cc1ccccc1O.O=Cc1ccccc1O.[Ni] | 47.1% | 52.4% | 64.7% | 17.1% | 51.5% | 76.9% (active) |
| ClCC1CCN(CCc2ccccc2)CC1 | -5.5% | 13.8% | 8.65% | -36.6% | -17.8% | 9.65% |
| COC(=O)Cc1ccccc1 | -4.4% | 15.1% | -31.8% | 5.9% | -50.5% | -19.5% |
| CCCCOC(=O)c1ccccc1N | -4.3% | -15.5% | -4.2% | -1.85% | 0.2% | -3.6% |
| O=C1NC(=O)C2(CCc3ccc(N(CCCl)CCCl)cc32)N1 (stereo not given) | 14.1% | -19.5% | -4.75% | 11.9% | -16.6% | 11.1% |
| CO[C](=[W])c1ccccc1.[C-]#[O+].[C-]#[O+].[C-]#[O+].[C-]#[O+].[C-]#[O+] | 12.2% | -0.6% | -2.3% | 1.55% | 1.05% | -4.1% |
| C[CH2][Sn]([CH2]C)([n]1c(C)nc2ccccc21)[n]1c(C)nc2ccccc21 | -11.8% | 2.95% | -19.3% | 0.3% | 10.3% | -12.8% |
| CCCCCCCC(=O)O.[Pb] | 3.55% | 5.55% | 3% | 13.9% | -6% | 14.8% |
| C=C(C)[C@H]1CN[C@H](C(=O)O)[C@H]1CC(=O)O | -5.6% | -5% | -6.15% | -19.9% | -6.5% | 5.05% |
| Nc1ccc(C(=O)Nc2ccc([As](=O)(O)O)cc2)cc1 | 4.35% | 11.4% | 7.8% | -17.3% | 5.4% | 23.9% |
| COC(=O)C1=CO[C@@H](C)[C@@H]2CN3CCc4c([nH]c5cc(OC)ccc45)[C@H]3C[C@H]12 | -43.8% | -32.6% | -34% | -30.1% | -2.05% | -41% |
